# A selection: hits, their analogues and other compounds. The true share with any hit is near 0.87%.
# FBPA coupling cs: qHTS Assay for Inhibitors of Fructose-1,6-bisphosphate Aldolase from Giardia Lamblia: Coupling assay counterscreen | activity change, negative = inhibition, % at 58.2 µM, hits read low | 0.67% of 290,000 active | AID 2472, 2010 | coupling enzyme system counterscreen, AmpLite Red fluorescence; in the data active means activity change below about -30%; further: on the % scale 0 is the no-effect control and ±100 the full control effect
#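 First, compound is pin-transferred into glyceraldehyde-3-phosphate coupling-enzyme reagent at 57.5 uM final and held 10 min at RT. Next, substrate, coupling system and AmpLite Red are added. After 20 min RT, fluorescence (525/598 nm) is read.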
# EPAC2 agonist: qHTS for Agonist of cAMP-regulated guanine nucleotide exchange factor 4 (EPAC2): primary screen. 0.079% of 360,000 active. Rap guanine nucleotide exchange factor 4 (Homo sapiens), Q8WZA2. Potency, µM (titrated, usually from 154 µM), for the others: at the highest dose activation, actives largely listed as activators. EPAC2 activation, biochemical qHTS; response scale: 100% = 6.5 mM cAMP response. AID 720711, 2013; further: potency means the concentration at half of the fitted maximal effect; nearly all actives have a fitted effect of over 50% in size
#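 Fluorescence exchange assay: 100 nM EPAC2 with 250 nM RAP1B-BODIPY-GDP and 50 uM GDP; compounds tested as a concentration-titration series (qHTS). Loss of Rap1-bound BODIPY-GDP fluorescence read at 480/540 nm; data normalized to 6.5 mM cAMP.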
# EPAC2 antag: qHTS for Antagonist of cAMP-regulated guanine nucleotide exchange factor 2 (EPAC2): primary screen. Rap guanine nucleotide exchange factor 4 (Homo sapiens), Q8WZA2. EPAC2 GEF exchange of Rap1B-BODIPY-GDP, fluorescence. Potency, µM (top dose mostly 114 µM), inactives show at the top dose activity, negative = inhibition, hits mostly inhibitors. 0.18% of 360,000 active; further: potency means the concentration at half of the fitted maximal effect; on the % scale 0 is the no-effect control and ±100 the full control effect; nearly all actives have a fitted effect of over 45% in size
# EPAC1 ag: qHTS for Agonist of cAMP-regulated guanine nucleotide exchange factor 3 (EPAC1): primary screen; Potency, µM (top dose mostly 154 µM), for inactives: at the top dose activation, most hits filed as activators; Rap guanine nucleotide exchange factor 3 (Homo sapiens), O95398; EPAC1 agonist qHTS, biochemical assay; response scale: 100% = response to 6.5 mM cAMP; 0.073% of 360,000 active; further: potency means the concentration at half of the fitted maximal effect; nearly all actives have a fitted effect of over 60% in size
# Target sequence (O95398 whole entry, looked up): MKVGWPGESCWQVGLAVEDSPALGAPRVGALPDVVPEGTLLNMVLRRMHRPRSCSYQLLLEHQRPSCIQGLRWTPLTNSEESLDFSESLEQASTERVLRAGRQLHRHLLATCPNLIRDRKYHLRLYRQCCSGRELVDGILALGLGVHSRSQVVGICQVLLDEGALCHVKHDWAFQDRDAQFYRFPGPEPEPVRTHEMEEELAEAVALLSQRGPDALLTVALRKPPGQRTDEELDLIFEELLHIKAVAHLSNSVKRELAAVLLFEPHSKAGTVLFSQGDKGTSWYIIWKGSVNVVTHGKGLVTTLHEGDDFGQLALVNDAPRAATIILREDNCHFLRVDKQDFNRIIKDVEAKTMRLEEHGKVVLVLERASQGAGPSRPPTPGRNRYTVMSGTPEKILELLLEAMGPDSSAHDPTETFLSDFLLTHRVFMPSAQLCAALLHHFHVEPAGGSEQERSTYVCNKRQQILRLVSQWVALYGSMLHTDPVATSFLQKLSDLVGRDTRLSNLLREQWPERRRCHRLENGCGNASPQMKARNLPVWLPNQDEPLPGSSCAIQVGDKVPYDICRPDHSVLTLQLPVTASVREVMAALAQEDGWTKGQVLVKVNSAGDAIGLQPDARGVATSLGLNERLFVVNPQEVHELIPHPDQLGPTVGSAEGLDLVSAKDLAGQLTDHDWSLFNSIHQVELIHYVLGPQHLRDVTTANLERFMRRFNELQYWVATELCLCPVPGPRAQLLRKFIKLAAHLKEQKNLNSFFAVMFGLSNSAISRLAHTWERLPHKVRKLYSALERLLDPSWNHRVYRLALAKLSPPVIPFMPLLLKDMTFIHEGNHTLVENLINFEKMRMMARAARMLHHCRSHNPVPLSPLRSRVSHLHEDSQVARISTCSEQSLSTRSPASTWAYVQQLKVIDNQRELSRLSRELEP
#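 EPAC1 100 nM, Rap1B–BODIPY-GDP 250 nM, unlabeled GDP 50 uM; compound titration; 5 min RT; kinetic read ex480/em540 at 5-min intervals ×30 min; data normalized to 6.5 mM cAMP agonist control.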
# USP1-UAF1 inh: Inhibitors of USP1/UAF1: Primary Screen; 0.23% of 390,000 active; Potency, µM (titrated, usually from 57.1 µM), without a hit: at the top dose activity change, negative = inhibition, hits mostly inhibitors; recombinant USP1/UAF1, Ub-Rhodamine cleavage fluorescence; AID 743255, 2014; further: potency means the concentration at half of the fitted maximal effect; on the % scale 0 is the no-effect control and ±100 the full control effect; nearly all actives have a fitted effect of over 60% in size
#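 Step one: compound is pinned into 1nM USP1/UAF1 in HEPES pH 7.8 buffer with TCEP. Step two: 15 min room-temperature incubation. Step three: Ub-Rho (150nM final) starts cleavage, tracked by fluorescence over six one-minute reads.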
# EPAC1 antag: qHTS for Antagonist of cAMP-regulated guanine nucleotide exchange factor 3 (EPAC1): primary screen; Rap guanine nucleotide exchange factor 3 (Homo sapiens), O95398; EPAC1 GEF assay, Rap1b-BODIPY-GDP exchange fluorescence; Potency, µM (doses to about 115 µM), for inactives: at the top dose activity change, negative = inhibition, actives largely listed as inhibitors; 0.14% of 360,000 active; AID 720709, 2013;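 further: potency means the concentration at half of the fitted maximal effect; plate controls were vehicle for no effect and positive control for full effect; nearly all actives have a fitted effect of over 50% in size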
# Starred values were filed as active, the others as inactive; i = inactive; ? = inconclusive; . = not tested or not shown; + = active, no number; [ ] = dose if it differs, or a comment. Unless noted, the call rests on the fitted dose curve; in most records, active means well fitted curve in the direction sought with a large enough effect; inconclusive means small, poorly fitted or top-dose-only effect, or another doubt; inactive means no such curve, though single readings can be large; an effect the other way counts as inactive or inconclusive.
SMILES,FBPA coupling cs,EPAC2 agonist,EPAC2 antag,EPAC1 ag,USP1-UAF1 inh,EPAC1 antag
CCC1C/C(=C\c2cc(OC)c(OC)cc2OC)C(=O)/C(=C/c2cc(OC)c(OC)cc2OC)C1 (stereo not given),1.6,10.9%,9.7%,0.8%,?,-5.5%
Fc1ccc(C2=CC(c3ccc(Br)o3)n3ncnc3N2)cc1 (stereo not given),2.2,12.0%,52.1%,100µM*,-26.8%,93.8%
COc1ccc(Nc2ccc3c(c2)=NC2(CCCCC2)[N+]=3[O-])cc1,-47.6*,-8.4%,-7.2%,-7.1%,?,-19.1%
CC1=Nc2cccc3cccc(c23)N1C,-31.7*,1.8%,6.6%,0.1%,2.0%,-24.1%
Cc1cc(N2C(=O)c3ccccc3C2=O)n(C)n1,1.9,-0.1%,0.1%,-7.6%,-23.2%,12.4%
Cc1cc(C)nc(NS(=O)(=O)c2ccc(Br)s2)c1,-35.8*,11.1%,-10.7%,-4.4%,-21.7%,?
CCCc1cc(=O)[nH]c(SCC(=O)NC2CCCc3ccccc32)n1 (stereo not given),-38.1*,3.6%,-23.7%,4.8%,-17.3%,-5.5%
[O-][N+]1=c2ccc(Nc3ccccc3)cc2=NC12CCCCC2,-49.5*,-4.7%,-4.2%,-9.9%,?,2.5%
COC(=O)c1ccc(COc2ccc(C(=O)c3ccccc3)cc2)o1,1.6,7.2%,4.8%,3.1%,-21.9%,-8.9%
CCN(CC)c1ccc(/C=C(/C#N)C(=O)NC(C)C)o1,0.6,10.9%,-12.9%,13.0%,25.1µM*,11.7%
CCN(CC)CCNC(=O)c1ccc(N2CCCCC2)c(NS(=O)(=O)c2ccc(C)cc2)c1,-3.2,9.1%,-4.0%,4.3%,-3.9%,-3.1%
CCN(CC)CCNc1cc(C)nc2c1C(=O)C(=O)C=C2N1CCCCC1,-64.1*,-9.3%,-13.4%,-9.9%,-15.8%,-10.3%
Cc1cccc(NS(=O)(=O)c2csc(C(N)=O)c2)c1C,-1.5,3.0%,-5.7%,5.6%,-16.5%,6.8%
CC(=O)c1c(O)c2cccc3c2n(c1=O)CCC3,-4.2,-3.3%,0.6%,-2.2%,-12.0%,12.6%
Cc1cc(C(=O)Nc2cccc(C)c2C)n(-c2ccccc2)n1,4.8,3.3%,-2.6%,10.7%,-21.1%,-17.0%
CCN(CC)c1ccc(/C=C(/C#N)C(=O)NCc2ccccc2)o1,0.0,26.4%,13.8%,5.4%,31.6µM*,2.9%
Cc1ccc(NC(=O)COC(=O)c2ccc([N+](=O)[O-])s2)c(C)c1,3.7,4.6%,6.4%,-10.2%,-20.4%,-9.9%
COc1cc(/C=C2/SC(=S)N(Cc3ccccc3)C2=O)ccc1OS(C)(=O)=O,-2.1,19.5%,0.1%,6.4%,-4.9%,-25.8%
CCNc1ccc2noc3c2c1C(=O)c1ccccc1-3,-4.9,89.1µM*,152.0%,112µM*,?,415.0%
Cc1nnc(SCc2ccccc2)c2cc3sccc3n12,.,.,.,.,-25.7%,.
CN(C)c1nc(C(F)(F)F)cc(=O)[nH]1,-3.9,8.0%,2.7%,6.1%,-12.7%,-5.5%
N=C1/C(=C/c2cccs2)C(=O)N=C2SN=C(SCc3ccccc3)N12,8.9,-1.9%,0.4%[57.1 µM],5.4%,-9.4%,79.4µM*
Cc1ccc(C(=O)O)cc1-n1c(=O)n(Cc2ccccc2)c(=O)c2[nH]cnc21,12.6,3.9%,2.7%,-3.7%,-15.9%,3.5%

# Screens deposited in PubChem BioAssay by National Center for Advancing Translational Sciences (NCATS).
